Sampled rows, rich in hits. Any-hit rate of the full collection: about 3.5%.
FBW7 act – FBW7 E3 ligase activators, primary screen, biochemical, AlphaScreen, human | F-box/WD repeat-containing protein 7 (Homo sapiens), Q969H0 | AlphaScreen FBW7–phospho-cyclin E peptide binding, activator screen | normalized activity (activation), % at 26.1 µM | 650,000 tested, 0.13% active; in the data active means normalized activity above about 1.9%;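 further: purified mutant Fbw7 with reduced substrate affinity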
Target sequence (Q969H0 whole entry, looked up): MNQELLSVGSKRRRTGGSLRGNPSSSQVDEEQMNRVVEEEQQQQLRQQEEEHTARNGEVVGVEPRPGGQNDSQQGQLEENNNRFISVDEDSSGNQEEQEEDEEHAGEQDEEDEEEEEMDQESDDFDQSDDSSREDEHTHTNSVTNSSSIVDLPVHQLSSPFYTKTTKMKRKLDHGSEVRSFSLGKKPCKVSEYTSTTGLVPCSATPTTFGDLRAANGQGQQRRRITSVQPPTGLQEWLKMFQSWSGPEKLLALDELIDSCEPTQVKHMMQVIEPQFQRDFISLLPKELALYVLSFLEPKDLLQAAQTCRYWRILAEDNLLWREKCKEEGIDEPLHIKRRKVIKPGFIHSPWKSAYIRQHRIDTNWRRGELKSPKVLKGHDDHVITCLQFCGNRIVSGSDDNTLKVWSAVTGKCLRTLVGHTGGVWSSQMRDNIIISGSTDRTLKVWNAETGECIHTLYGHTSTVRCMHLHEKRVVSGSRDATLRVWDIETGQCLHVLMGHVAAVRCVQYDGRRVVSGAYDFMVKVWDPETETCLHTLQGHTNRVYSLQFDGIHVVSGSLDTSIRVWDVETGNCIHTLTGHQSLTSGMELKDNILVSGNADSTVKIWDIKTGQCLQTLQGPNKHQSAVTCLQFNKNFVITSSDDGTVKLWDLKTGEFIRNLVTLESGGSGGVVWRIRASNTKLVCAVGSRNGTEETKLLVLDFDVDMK
TEAD-YAP inh – TEAD-YAP interaction inhibition, primary screen, TEAD-YAP interaction inhibitor project, luminescence, HEK-TIYL cells. TEAD-Gal4/YAP UAS-luciferase luminescence. inhibition, % at 9.12 µM. 640,000 tested, 1.4% active; in the data active means inhibition above about 32%;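 further: 0% = median of test compound wells and 100% = reference inhibitor wells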
MITF primary – MITF inhibitors, primary screen, biochemical, AlphaScreen, human. AID 1259374, 2018. AlphaScreen MITF homodimerization, bead proximity signal. inhibition, % at 2.6 µM. 650,000 tested, 0.91% active. Microphthalmia-associated transcription factor (Homo sapiens), O75030; in the data active means inhibition above about 50%;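 further: 0% = vehicle wells with protein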
GPR151 activ – activators of human GPR151, primary screen, cell-based, PathHunter beta-arrestin, luminescence. G-protein coupled receptor 151 (Homo sapiens), Q8TDV0. PathHunter beta-arrestin GPR151 cells. activation, % at 11.2 µM. 650,000 tested, 1% active. AID 1508602, 2020; in the data active means activation above about 4.9%;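 further: 0% = median of compound wells and 100% = cells with positive control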
An asterisk follows results filed as active.

SMILES	FBW7 act	TEAD-YAP inh	MITF primary	GPR151 activ
CCOC(=O)c1ccc(NC(=O)Cc2ccccc2)cc1	0	-48	1	0
Fc1cc(-c2cn[nH]c2)cc(-c2ccnc(Nc3ccc(-n4cnc(C(F)(F)F)n4)cc3)n2)c1	0	-5	18	0
COc1ccc(CCNC(=O)C(=O)NCCCN2CCOCC2)cc1	1	0	1	-2
C=CCn1c(C)csc1=Nc1ccc(Cl)cc1	0	-4	25	2
Oc1ccc(C2=Nn3c(nnc3-c3cccc(F)c3)SC2)cc1O	0	61*	2	-1
Cn1nc(-c2ccc(Cl)cc2)cc1NC(=O)Cn1c2ccccc2c(=O)c2ccccc21	1	-3	0	0
Cc1ccccc1OCCCn1cc(C=C2C(=O)N(C)C(=O)N(C)C2=O)c2ccccc21	0	34*	-7	-2
CC(C)n1cnc2c(NC3CC3)nc(-c3ccc(C(=O)NC4CC4)cc3)nc21	0	33*	18	-1
CC(C)n1cnc2c(Nc3ccc(N4CCOCC4)cc3)nc(Nc3cnccn3)nc21	0	32*	1	1
CC1=NC(Nc2nc(C)c3cc(C)ccc3n2)=NC(C)(C)C1	1	37*	-8	-1
CC(=O)C1=NN(c2ccc(Cl)cc2)C(c2ccc3c(c2)OCO3)N1C(C)(C)C (stereo not given)	2.0*	2	28	0
C=CCn1c(C)cc(C(=O)COC(=O)c2cccc(O)c2)c1C	0	87*	-3	-9
CCOc1ccc2nc(SCCC(=O)Nc3ccccc3)sc2c1	0	36*	-4	1
CCc1ccccc1NC(=O)C/C(C)=N/NC(=O)CCc1ccccc1	0	-4	2	0
CN(Cc1ccccc1)C(=O)CSc1nc2cc(C(=O)NCC3CCCO3)ccc2c(=O)n1Cc1ccco1 (stereo not given)	0	38*	-5	1
O=C1c2ccc([N+](=O)[O-])cc2C(=O)N1c1ccc(Br)cc1	0	4	-8	0
COc1cc(Nc2nc(NCCc3ccc(O)cc3)c3ncn(-c4ccsc4)c3n2)cc(OC)c1OC	0	36*	3	-1
Cc1ccc2nc(Nc3cccc(C(=O)Nc4ccc(O)cc4)c3)nc(-c3ccccc3)c2c1	0	50*	15	0
COc1ccc(C2NC(=S)NC(C)=C2C(=O)c2ccccc2)cc1 (stereo not given)	0	57*	17	-2
CCCN(CCC)c1ncnc2c1cnn2-c1ccc(Cl)cc1	0	7	5	2
Cc1ccccc1CN1CCN(C(=O)C(c2ccccc2)c2ccccc2)CC1	0	2	38	-1
Nc1ncnc(N/N=C/c2ccc3ncccc3c2)c1[N+](=O)[O-]	0	86*	13	-1
COc1ccc(CC(=O)Nc2cccc(-c3nc4ncccc4o3)c2)cc1OC	0	71*	1	1
Cc1ccn2cc(-c3ccc(I)cc3)nc2c1	0	79*	6	-5
CCOc1ccccc1N1CCN(Cc2cccc(OC)c2O)CC1	0	8	17	0
SMILES	FBW7 act	TEAD-YAP inh	MITF primary	GPR151 activ
Nc1ccc(S(=O)(=O)O)c2cccc(O)c12	-1	12	71*	0
CCN(CC)S(=O)(=O)c1cc(C(=O)Nc2cccc(O)c2)ccc1Cl	0	73*	9	0
COc1cc(C2C(C#N)=C(N)Oc3n[nH]c(C(C)(C)C)c32)cc([N+](=O)[O-])c1O (stereo not given)	0	1	11	0
COc1ccc(C2=NN(c3nc(-c4ccc(Cl)cc4)c4ccccc4n3)C(c3cccc([N+](=O)[O-])c3)C2)cc1 (stereo not given)	0	-1	-9	-1
COc1cc(/C=C2/SC(=Nc3ccccc3)NC2=O)ccc1OC(=O)c1ccc([N+](=O)[O-])cc1	0	8	0	0
O=C(/C=C/Nc1ccc(I)cc1)c1cccs1	0	41*	23	0
Cc1oc2cc(OCCN3CCOCC3)ccc2c(=O)c1-c1ccc(Br)cc1	0	37*	-3	1
NC(=O)c1ccc(-c2nc(N)c3ncn(-c4ccccc4)c3n2)cc1	0	55*	8	0
NNc1nnc2c3ccccc3n(CCc3ccccc3)c2n1	0	9	3	1
CCN(CC)S(=O)(=O)c1cccc(C(=O)N/N=C/c2cccc(O)c2O)c1	-1	5	71*	1
O=C(Nc1ccc2[nH]ncc2c1)c1ccc(OC2CCN(Cc3ccccc3)CC2)nc1	0	44*	21	1
Fc1cc(-c2ccnc(Nc3ccc(-c4nnn(-c5cccnc5)n4)cc3)n2)cc(N2CCOCC2)c1	1	-19	1	0
O=C(COc1ccc(C(F)(F)F)cc1[N+](=O)[O-])Nc1ccc(Cl)cc1	0	-14	-2	0
C/C(=N\Nc1nc2c(c(=O)[nH]c(=O)n2C)n1CCC(C)C)c1ccc(Cl)cc1	0	2	10	1
COc1cccc(-n2cc(-c3cc4ccccc4oc3=O)[nH]c2=S)c1	0	95*	1	-8
CN1CC(=O)N(CC(=O)N(C)c2ccccc2)C1=O	0	14	10	2
CCN=c1scc(-c2ccc(O)c(C(N)=O)c2)n1/N=C/c1cc(OC)ccc1OC	0	-7	20	0
NS(=O)(=O)c1ccc(CCNC(=O)c2ccc(C#CC3(O)CCCCC3)cc2)cc1	0	45*	16	-1
COc1cc2nc(Nc3cccc(N(C)C)c3)nc(Nc3ccc(N4CCOCC4)cc3)c2cc1OC	0	5	14	0
O=[N+]([O-])c1ccc(S(=O)(=O)Nc2cccc3cc4ccccc4nc23)cc1	0	80*	24	-1
CCOCCn1ccc2c(OCc3ccccn3)cccc2c1=O	0	2	-12	3
CCOC(=O)c1c(NC(=O)c2ccc(S(=O)(=O)N3CCCc4ccccc43)cc2)sc2c1CCN(C(=O)OCC)C2	0	6	-8	0
N#CC(Cl)CNS(=O)(=O)c1ccc(Cl)cc1 (stereo not given)	0	47*	-1	-2
c1ccc(N2CCN(c3nc(NC4CC4)c4ncn(-c5ccsc5)c4n3)CC2)nc1	0	49*	0	1
COCCCNCCCOc1ccc(Cl)cc1C(C)(C)C	0	-10	48	0
SMILES	FBW7 act	TEAD-YAP inh	MITF primary	GPR151 activ
CC(C)Nc1cc(N(C)C)c2noc3c2c1C(=O)c1ccccc1-3	-1	11	51*	0
Cc1cc(C)n(-c2ccc(N3CCN(C(=O)COc4ccccc4)CC3)nn2)n1	1	3	17	-1
CCOC(=O)c1ccccc1NC(=O)c1sc2nc(C)nc(N(C)c3ccc(C(C)C)cc3)c2c1C	0	-5	5	0
CCN(Cc1ccncc1)Cc1ccc2c(c1)CN(C(=O)C1CC1)CCO2	0	-5	11	1
CC1CCCC(C)N1S(=O)(=O)c1ccc([N+](=O)[O-])cc1 (stereo not given)	0	-3	2	0
COc1cc(Nc2nccn3c(-c4cccc(N)c4)cnc23)cc(OC)c1OC	-1	43*	2	0
CC(C)Oc1ccc(/C=N/NC(=O)C(=O)NC2CCCCC2)cc1	0	-6	-9	1
CCOC(=O)N1CCN(c2cc(Nc3ccc(OC)cc3)c3c4c(onc24)-c2ccccc2C3=O)CC1	0	0	-6	0

Bioassay records: PubChem BioAssay, The Scripps Research Institute Molecular Screening Center
